Values joined by “and” are separate entries in the source; they are usually repeats but may differ in a detail not shown here. Equal entries are not always repeated. For some assays here: Results with a measured potency or affinity are listed apart. Active and inactive are the calls of the source. Cut-off read from the data, not from the text of the source, unless noted: active = parasite load remaining mostly below about 12% (no sharp cut-off); inactive = mostly above about 10%.
How the values were obtained:
[1] = P. berghei load reduction in hepatocytes – cell-based, HepG2, luciferase luminescence, HepG2 viability, primary screen (AID 624349);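 note: 100% = mean of DMSO negative control wells on the same plate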; conditions: P. berghei liver stage in HepG2, luciferase luminescence, concentration not given here; parasite load remaining: stronger effect = lower value; viability: measured here: HepG2 viability without parasites
[2] = EMT-state selective cytotoxicity in co-culture – imaging, PC-3E GFP, TEM4-18 mCherry, primary screen (AID 1345086;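 active = compounds killing one labelled cell type while sparing the other, by normalised counts and ratio limits, not self-fluorescent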;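 for all read-outs here: cells exposed to compound for 72 h before imaging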;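 for red/green cell ratio (normalised): normalised mesenchymal count divided by normalised epithelial count so high means epithelial killing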); conditions: PC-3E GFP / TEM4-18 mCherry co-culture, imaging cell counts, at 1 µM; for red/green cell ratio (normalised): actives lie on both sides, counts scaled to control wells, 1 = unselective
[3] = viability loss with induced miR-34 in A549 – imaging, A549 dox-inducible miR-34, nuclei and caspase counts, primary screen (AID 1347080;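 active = compounds whose cell count with miR-34 switched on is under 0.7 times the count with it off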); conditions: A549 miR-34 inducible, Hoechst nuclei count, 48 h
[4] = galactose survival enhancers in mitochondrial complex I cybrids – cell-based, galactose medium, ATP luminescence, primary screen (AID 1645843;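 active = z-score of at least 1.8 in each of two replicates, scored against plate mean and spread of sample wells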;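 note: positive z means more ATP and so rescue of galactose-driven cybrid death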); conditions: complex I mutant cybrid cells, 72 h, stronger effect = higher value
[5] = blockers of polyQ-driven CASP3 activation – cell-based (AID 1583); conditions: polyglutamine-induced caspase-3 activation, cell assay; stronger effect = higher value;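 tested at 10 µM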
[6] = yeast 75Q aggregation reduction – 75Q-TubU reporter (AID 1593); conditions: Yeast 75Q polyglutamine aggregation reporter
[7] = restoration of touch response, mutant HTT neurons – whole organism, C. elegans mechanosensory neurons, N-terminal huntingtin (AID 1599); conditions: C. elegans polyQ-huntingtin mechanosensory neurons, stronger effect = higher value
[8] = blockers of cytochrome c efflux from mitochondria – biochemical, purified mitochondria (AID 1603); conditions: stronger effect = lower value;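 note: mouse liver mitochondria challenged with calcium chloride; signal normalized to the plate average as 100%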
[9] = polyglutamine aggregate formation blockers (AID 1604); conditions: polyglutamine-induced protein aggregation inhibition assay; stronger effect = higher value; tested at 2.5 µM
[10] = glutamate transport activators, MN-1 cells, MN-1 cell line (AID 1612); conditions: MN-1 motor neuron cells, stronger effect = higher value;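 note: tested at 1 µM final; 0% = mean of DMSO vehicle wells on each plate; positive means more glutamate uptake than control and negative means less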
[11] = 75Q-TubH aggregate inhibition, S. cerevisiae, yeast (AID 1616); conditions: S. cerevisiae 75Q-TubH polyglutamine aggregation suppression; stronger effect = higher value
[12] = GFP-Q80 aggregate reduction, neuronal-like cells, cell-based, NGF-treated PC12, GFPQ80 (AID 1614); conditions: PC12 NGF-treated GFP-polyQ80 inclusion reduction;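 note: lower means fewer inclusions and 0 means no inclusions at all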
[13] = blockers of cellular phospholipid synthesis – cell-based, LOPAC library, screen 4, primary screen (AID 1347384; call rule not given here); conditions: animal cells, phospholipid biosynthesis inhibition screen; at 10 µM
[14] = target: Mitogen-activated protein kinase 7 (Homo sapiens) (UniProt Q13164); test: Gal4-ERK5 driven luciferase induction – cell-based, HTS, primary screen (AID 1508626;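 active = luciferase signal above three times the same-plate solvent-only control wells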;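 note: luciferase driven by Gal4-ERK5 fusion binding five Gal4 sites before minimal TATA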); conditions: HeLa Gal4-ERK5 transactivation, 18 h, at 5 µM, stronger effect = higher value
[15] = measured here: epithelial PC-3E GFP cell survival
[16] = measured here: mesenchymal TEM4-18 mCherry cell survival
[17] = stronger effect = lower value, cell number ratio, induced over uninduced
[18] = measured here: relative caspase fold change +Dox/-Dox
[19] = measured here: total cells with miR-34 induction, stronger effect = lower value
[20] = measured here: total cells without miR-34 induction

Mitogen-activated protein kinase 7 (Homo sapiens), sequence (Q13164 whole entry, looked up, the tested form may be a part): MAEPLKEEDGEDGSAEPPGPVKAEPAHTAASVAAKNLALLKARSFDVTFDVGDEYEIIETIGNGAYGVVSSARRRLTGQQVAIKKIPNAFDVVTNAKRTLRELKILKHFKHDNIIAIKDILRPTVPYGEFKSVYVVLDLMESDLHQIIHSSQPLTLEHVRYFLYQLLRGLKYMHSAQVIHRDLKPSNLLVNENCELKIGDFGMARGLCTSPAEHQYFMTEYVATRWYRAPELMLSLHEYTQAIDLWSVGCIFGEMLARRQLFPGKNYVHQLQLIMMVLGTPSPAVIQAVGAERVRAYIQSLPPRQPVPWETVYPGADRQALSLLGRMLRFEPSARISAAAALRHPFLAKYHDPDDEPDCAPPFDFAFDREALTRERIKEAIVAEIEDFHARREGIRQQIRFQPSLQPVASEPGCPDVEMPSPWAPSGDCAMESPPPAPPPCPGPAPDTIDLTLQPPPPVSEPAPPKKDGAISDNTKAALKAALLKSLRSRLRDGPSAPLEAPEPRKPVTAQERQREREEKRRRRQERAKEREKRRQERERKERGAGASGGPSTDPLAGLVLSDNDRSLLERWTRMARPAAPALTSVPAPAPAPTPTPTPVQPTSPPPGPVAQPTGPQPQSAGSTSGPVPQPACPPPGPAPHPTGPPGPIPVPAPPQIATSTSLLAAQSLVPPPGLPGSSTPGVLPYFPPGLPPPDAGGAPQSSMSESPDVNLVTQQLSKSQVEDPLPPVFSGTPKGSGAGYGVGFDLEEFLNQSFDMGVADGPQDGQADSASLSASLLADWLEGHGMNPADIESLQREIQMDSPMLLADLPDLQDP

| Structure (SMILES) | parasite load remaining [1] | viability [1] | red/green cell ratio (normalised) [2] | normalised cell number [2, 15] | normalised cell number [2, 16] | fold change [3, 17] | fold change [3, 18] | cell count [3, 19] | cell count [3, 20] | z-score [4] | inhibition [5] [%] | score [6] | rescue above control [7] | cytochrome c release ratio [8] | inhibition of aggregation [9] [%] | glutamate uptake change [10] [%] | aggregation suppression score [11] | inclusion score [12] | outcome [13] | luciferase signal [14] |
| --- | --- | --- | --- | --- | --- | --- | --- | --- | --- | --- | --- | --- | --- | --- | --- | --- | --- | --- | --- | --- |
| C#C[C@]1(O)CCC2C3CCc4cc(OC)ccc4C3CC[C@@]21C (stereo not given in full) | 13.7% (inactive) | 131% | 1.01 (inactive) | 1.1 | 1.11 | 0.913 (inactive) and 0.85 (inactive) | 1.29 and 1.24 | 8740 and 9660 | 9570 and 11400 | -1.44 (inactive) | – | – | – | – | – | – | – | – | – | – |
| C[C@]12CCC(=O)C=C1CCC1C2C(=O)C[C@@]2(C)C1CC[C@]2(O)C(=O)CO (stereo not given in full) | – | – | 0.7 (inactive) | 1.3 | 0.91 | 0.915 (inactive) | 1.12 | 9120 | 9960 | 0.345 (inactive) | – | – | – | – | – | – | – | – | – | – |
| CCCCCCCCCCCCC[N+](C)(C)Cc1ccccc1 | 85.2% (inactive) and -0.62% (inactive) | 75.6% and 58.8% | 0.62 (inactive) | 0.83 | 0.51 | 0.898 (inactive) | 1.61 | 74.5 | 83 | – | 73.1 | -0.05 | 0 | 5.81 | 25 | 18.1 | -0.017 | – | – | – |
| C[C@]12CCC3c4ccc(OS(=O)(=O)O)cc4CCC3C1CCC2=O (stereo not given in full) | 45.1% (inactive) | 102% | 0.91 (inactive) | 0.94 | 0.86 | 0.918 (inactive) and 0.865 (inactive) | 1.03 and 4.55 | 9150 and 11800 | 9970 and 13700 | 0.9 (inactive) | – | – | – | – | – | – | – | – | – | – |
| CC12CCC(=O)C=C1CCC1C2[C@@H](O)CC2(C)C1CC[C@]2(O)C(=O)COP(=O)(O)O (stereo not given in full) | 75.6% (inactive) | 91.2% | 0.95 (inactive) | 1.05 | 0.99 | 0.789 (inactive) | 1.68 | 7430 | 9410 | – | -6.16 | 1.65 | -3.35 | 1.1 | 44.7 | 26.3 | 1.46 | 2 | – | – |
| O=C(O)c1cc(O)c2c(c1)[C@@H]([C@H]1c3cc(C(=O)O)cc(O)c3C(=O)c3c(O[C@H]4O[C@H](CO)[C@@H](O)[C@H](O)[C@H]4O)cccc31)c1cccc(O[C@H]3O[C@H](CO)[C@@H](O)[C@H](O)[C@H]3O)c1C2=O | 132% (inactive) and 77.3% (inactive) | 80.8% and 104% | 0.69 (inactive) | 1.22 | 0.84 | 0.789 (inactive) | 9.83 | 10200 | 12900 | – | – | – | – | – | – | – | – | – | – | – |
| CO/N=C(/C(=O)NC1C(=O)N2C(C(=O)OC(C)OC(C)=O)=C(COC(N)=O)CSC12)c1ccco1 (stereo not given) | 60.6% (inactive) | 138% | 1.1 (inactive) | 0.93 | 1.02 | 0.889 (inactive) | 1.77 | 12300 | 13900 | – | – | – | – | – | – | – | – | – | – | – |
| CC(=O)S[C@@H]1CC2=CC(=O)CC[C@]2(C)[C@H]2CC[C@@]3(C)[C@@H](CC[C@@]34CCC(=O)O4)C12 (stereo not given in full) | 56.6% (inactive) and 46.1% (inactive) | 72.6% and 88.2% | 1.24 (inactive) | 1 | 1.25 | 0.863 (inactive) | 2.19 | 10200 | 11900 | – | – | – | – | – | – | – | – | – | – | – |
| CC(C)=CCC/C(C)=C/COc1ccc2ccc(=O)oc2c1 | – | – | 1.07 (inactive) | 0.93 | 0.99 | – | – | – | – | – | – | – | – | – | – | – | – | – | inactive | 76 AU (inactive) |
| CC1OC1P(=O)(O)O (stereo not given) | 59.9% (inactive) and 33.6% (inactive) | 74.5% and 90.1% | 1.09 (inactive) | 1.06 | 1.16 | – | – | – | – | – | -3.29 | 1.42 | 16.3 | 6.79 | 83.9 | -1.38 | 1.43 | 2 | inactive | – |
| CCOC(=O)C(C)(N)Cc1ccc(O)c(O)c1 (stereo not given) | 15% (inactive) | 103% | 1.25 (inactive) | 0.9 | 1.12 | 0.926 (inactive) | 3.34 | 12200 | 13200 | – | – | – | – | – | – | – | – | – | – | – |
| CCCC[C@@H](CC)COC(=O)c1ccccc1O | 49.2% (inactive) | 118% | 0.88 (inactive) | 1.19 | 1.04 | 0.858 (inactive) | 1.6 | 11400 | 13300 | – | – | – | – | – | – | – | – | – | – | – |
